# In PubChem BioAssay (EPA / NIEHS):
# “And” between values parts separate entries of the source, which are not always exact repeats. Identical values can stand only once. Records with an inconclusive call do not appear. Where a structure was tested more than once in an assay, its records may differ in their call. The source made the active and inactive calls. Rule for the calls, unless noted: active = hit-call score of the fitted dose curve at least 0.9, where 1 is the maximum; inactive = score below 0.9.
# Legend:
# [1] = ATG_NFI_CIS: Attagene CIS-FACTORIAL HepG2 Assay for human Nuclear Factor I (NFI) (AID 2282989); conditions: HepG2 cis-regulatory reporter, NFI response element transcription; actives raise or lower the signal
# Outline: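 Transfected HepG2 liver cells, exposed 24 h, supplied total RNA for oligo(dT) reverse transcription and reporter-specific PCR. Labelled, HpaI-cut fragments were sized by capillary electrophoresis; DMSO set the baseline for bidirectional fitting.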
# [2] = target: Myc proto-oncogene protein (Homo sapiens) (UniProt P01106); experiment: ATG_Myc_CIS: Attagene CIS-FACTORIAL HepG2 Assay for human Myelocytomatosis (Myc) Proto-Oncogene Transcription Factor (AID 2282990); conditions: HepG2, Attagene cis-reporter transcription factor activity; actives raise or lower the signal
# Chain of Myc proto-oncogene protein (Homo sapiens) (P01106 whole entry, looked up, the tested form may be a part): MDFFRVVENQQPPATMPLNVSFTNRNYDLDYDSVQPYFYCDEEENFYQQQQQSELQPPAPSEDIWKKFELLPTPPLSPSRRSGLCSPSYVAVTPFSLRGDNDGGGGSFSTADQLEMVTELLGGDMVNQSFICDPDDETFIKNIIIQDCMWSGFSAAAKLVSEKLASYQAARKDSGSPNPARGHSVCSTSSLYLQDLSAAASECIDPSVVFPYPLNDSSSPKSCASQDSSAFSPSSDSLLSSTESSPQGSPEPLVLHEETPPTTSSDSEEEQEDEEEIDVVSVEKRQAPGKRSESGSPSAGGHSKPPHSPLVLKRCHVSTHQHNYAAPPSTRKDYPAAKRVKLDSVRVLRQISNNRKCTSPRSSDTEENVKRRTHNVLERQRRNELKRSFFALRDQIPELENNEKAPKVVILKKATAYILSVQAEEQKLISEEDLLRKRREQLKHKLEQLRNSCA
# Outline: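 Fluorescence intensity of reporter-specific cDNA fragments, separated by capillary electrophoresis, gives the signal. Transfected HepG2 cells carrying cis-promoter reporter constructs are incubated with compound for 24 h; DMSO serves as baseline.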
# [3] = ATG_NF_kB_CIS: Attagene CIS-FACTORIAL HepG2 Assay for human Nuclear Factor Kappa B (NF-kB) (AID 2282991); conditions: HepG2 Attagene cis-factorial NF-kB reporter mRNA; actives raise or lower the signal
# Outline: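 Fluorescence of labelled RT-PCR products separated by capillary electrophoresis gives reporter mRNA levels from transfected HepG2 cells exposed 24 h; values are fitted in both directions relative to DMSO.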
# [4] = ATG_NRF2_ARE_CIS: Attagene CIS-FACTORIAL HepG2 Assay for human Nuclear Factor Erythroid 2 Related Factor 2 (NFR2) response to Antioxidant Response Elements (ARE) (AID 2282992); conditions: HepG2 Attagene ARE/NRF2 reporter, transcription factor activity; actives raise or lower the signal
# Outline: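 Readout: reporter mRNA quantified by RT-PCR plus FAM-labelled primer extension, HpaI digestion and capillary electrophoresis, 24 h after dosing transfected HepG2 cells. Gain or loss of signal is fitted bidirectionally against DMSO baseline.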
# [5] = target: Cellular tumor antigen p53 (Homo sapiens) (UniProt P04637); experiment: ATG_p53_CIS: Attagene CIS-FACTORIAL HepG2 Assay for human p53 Transcription Factor (AID 2282994); conditions: HepG2 p53 cis-element reporter, Attagene mRNA; actives raise or lower the signal
# Chain of Cellular tumor antigen p53 (Homo sapiens) (P04637 whole entry, looked up): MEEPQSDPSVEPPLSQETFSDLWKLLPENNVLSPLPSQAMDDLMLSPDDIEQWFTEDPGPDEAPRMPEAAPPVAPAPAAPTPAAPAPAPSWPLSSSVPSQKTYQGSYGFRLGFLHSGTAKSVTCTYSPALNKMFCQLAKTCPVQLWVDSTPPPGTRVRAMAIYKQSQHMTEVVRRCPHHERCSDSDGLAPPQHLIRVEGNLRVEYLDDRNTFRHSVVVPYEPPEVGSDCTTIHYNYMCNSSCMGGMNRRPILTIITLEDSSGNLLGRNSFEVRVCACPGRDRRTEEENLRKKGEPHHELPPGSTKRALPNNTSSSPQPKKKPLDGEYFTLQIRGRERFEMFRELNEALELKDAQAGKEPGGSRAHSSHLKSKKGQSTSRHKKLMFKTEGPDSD
# Outline: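 Read-out: reporter mRNA by RT-PCR plus capillary electrophoresis with fluorescence detection. Human HepG2 liver cells carried transfected multi-reporter cis-element constructs, dosed 24 h. Gain or loss of signal fitted bidirectionally against DMSO control.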
# [6] = BSK_3C_TissueFactor: BioMAP Diversity Plus: 3C Assay for Tissue Factor Biomarker Activity (AID 2282997); conditions: BioMAP 3C HUVEC, tissue factor biomarker readout; actives raise or lower the signal
# Outline: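 After a 24 h chemical exposure of primary human umbilical vein endothelial cells, Tissue Factor levels were quantified by ELISA.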
# [7] = BSK_3C_uPAR: BioMAP Diversity Plus: 3C Assay for Urokinase-type plasminogen activator receptor (uPAR) Biomarker Activity (AID 2282998); conditions: BioMAP 3C HUVEC, uPAR biomarker ELISA; actives raise or lower the signal
# Outline: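 In this endothelial cell-based assay, human umbilical vein primary cells were treated with chemicals and harvested at 24 h. uPAR was quantified using ELISA, with gains or losses fitted relative to DMSO controls.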
# [8] = BSK_3C_VCAM1: BioMAP Diversity Plus: 3C Assay for Vascular cell adhesion molecule 1 (VCAM1) Biomarker Activity (AID 2282999); conditions: BioMAP 3C HUVEC, VCAM1 ELISA, cytokine-stimulated; actives raise or lower the signal
# Outline: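 HUVEC primary cells, 24 h compound exposure; VCAM-1 by ELISA; gain/loss of signal fitted bidirectionally vs DMSO baseline.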
# [9] = BSK_4H_Eotaxin3: BioMAP Diversity Plus: 4H Assay for Eotaxin 3 Biomarker Activity (AID 2283000); conditions: primary human endothelial cells (HUVEC); actives raise or lower the signal;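 for outcome: CCL26 protein level quantified by ELISA in parallel with SRB cytotoxicity check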
# Outline: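 Chemicals were added to human umbilical vein endothelium cultures, and Eotaxin-3 was quantified by ELISA at 24 h. Values were derived by bidirectional fitting with DMSO serving as negative control and activity baseline.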
# [10] = target: human Peroxisome Proliferator-activated Receptor alpha (PPARa), PPARA (gene 5465) (UniProt Q07869); experiment: ATG_PPARa_TRANS: Attagene TRANS-FACTORIAL HepG2 Assay for human Peroxisome Proliferator-activated Receptor alpha (PPARa) (AID 2283001; active = hit-call score of the fitted dose curve at least 0.9, where 1 is the maximum;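 for AC50: potency for gain of reporter signal over DMSO so agonist or activator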)
# Chain of human Peroxisome Proliferator-activated Receptor alpha (PPARa), PPARA (gene 5465) (Q07869 whole entry, looked up, the tested form may be a part): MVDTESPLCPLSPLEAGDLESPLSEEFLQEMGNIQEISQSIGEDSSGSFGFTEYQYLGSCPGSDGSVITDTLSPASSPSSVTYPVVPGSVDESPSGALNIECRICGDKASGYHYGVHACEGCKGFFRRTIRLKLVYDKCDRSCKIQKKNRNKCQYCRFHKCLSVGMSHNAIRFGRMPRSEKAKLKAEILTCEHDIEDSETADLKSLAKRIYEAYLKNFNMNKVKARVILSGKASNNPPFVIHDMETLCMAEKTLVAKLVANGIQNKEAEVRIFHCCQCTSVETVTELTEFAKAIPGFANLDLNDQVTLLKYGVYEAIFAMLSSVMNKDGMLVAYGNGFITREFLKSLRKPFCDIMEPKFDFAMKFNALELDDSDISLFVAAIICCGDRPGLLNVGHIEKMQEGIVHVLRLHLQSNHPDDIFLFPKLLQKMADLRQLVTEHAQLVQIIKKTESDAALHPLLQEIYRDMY
# Outline: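 Transient HepG2 transfection, GAL4-UAS reporters, NR-Gal4 chimeras; 24 h compound exposure. Readout: reporter transcripts by RT-PCR, 6-FAM primer extension, HpaI digest, capillary electrophoresis. Positive direction vs DMSO baseline.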
# [11] = target: human Peroxisome Proliferator-activated Receptor delta (PPARd), PPARD (gene 5467) (UniProt Q03181); experiment: ATG_PPARd_TRANS: Attagene TRANS-FACTORIAL HepG2 Assay for human Peroxisome Proliferator-activated Receptor delta (PPARd) (AID 2283002; active = hit-call score of the fitted dose curve at least 0.9, where 1 is the maximum)
# Chain of human Peroxisome Proliferator-activated Receptor delta (PPARd), PPARD (gene 5467) (Q03181 whole entry, looked up, the tested form may be a part): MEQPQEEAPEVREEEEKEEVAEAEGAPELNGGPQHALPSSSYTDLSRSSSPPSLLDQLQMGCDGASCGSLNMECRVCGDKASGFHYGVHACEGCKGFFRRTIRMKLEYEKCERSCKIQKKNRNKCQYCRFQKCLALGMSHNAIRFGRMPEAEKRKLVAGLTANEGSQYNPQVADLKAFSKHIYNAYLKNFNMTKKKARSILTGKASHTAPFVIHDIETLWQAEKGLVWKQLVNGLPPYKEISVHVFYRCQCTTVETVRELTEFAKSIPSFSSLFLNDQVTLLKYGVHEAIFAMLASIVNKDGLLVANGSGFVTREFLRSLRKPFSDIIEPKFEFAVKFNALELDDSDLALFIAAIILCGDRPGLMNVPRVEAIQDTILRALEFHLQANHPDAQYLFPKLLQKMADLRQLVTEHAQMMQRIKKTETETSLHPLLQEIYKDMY
# Outline: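 Fluorescence from capillary electrophoresis of labelled RT-PCR reporter fragments gives the signal; DMSO sets baseline. Cells: HepG2 transiently carrying GAL4-UAS reporter units plus chimeric nuclear receptor-Gal4 proteins, exposed to chemicals for 24 h.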
# [12] = read-out: Intercellular Adhesion Molecule 1 (ICAM1), ICAM1 (gene 3383); experiment: BSK_3C_ICAM1: BioMAP Diversity Plus: 3C Assay for Intercellular Adhesion Molecule 1 (ICAM1) Biomarker Activity (AID 2283003); conditions: primary human endothelial cells (HUVEC); actives raise or lower the signal
# Outline: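 ELISA read-out of ICAM-1; HUVEC (primary human), 3C system, 24 h post-dosing; bidirectional fit vs DMSO baseline.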
# [13] = target: human Retinoic Acid Receptor beta (RARb), RARB (gene 5915) (UniProt P10826); experiment: ATG_RARb_TRANS: Attagene TRANS-FACTORIAL HepG2 Assay for human Retinoic Acid Receptor beta (AID 2283004; active = hit-call score of the fitted dose curve at least 0.9, where 1 is the maximum)
# Chain of human Retinoic Acid Receptor beta (RARb), RARB (gene 5915) (P10826 whole entry, looked up): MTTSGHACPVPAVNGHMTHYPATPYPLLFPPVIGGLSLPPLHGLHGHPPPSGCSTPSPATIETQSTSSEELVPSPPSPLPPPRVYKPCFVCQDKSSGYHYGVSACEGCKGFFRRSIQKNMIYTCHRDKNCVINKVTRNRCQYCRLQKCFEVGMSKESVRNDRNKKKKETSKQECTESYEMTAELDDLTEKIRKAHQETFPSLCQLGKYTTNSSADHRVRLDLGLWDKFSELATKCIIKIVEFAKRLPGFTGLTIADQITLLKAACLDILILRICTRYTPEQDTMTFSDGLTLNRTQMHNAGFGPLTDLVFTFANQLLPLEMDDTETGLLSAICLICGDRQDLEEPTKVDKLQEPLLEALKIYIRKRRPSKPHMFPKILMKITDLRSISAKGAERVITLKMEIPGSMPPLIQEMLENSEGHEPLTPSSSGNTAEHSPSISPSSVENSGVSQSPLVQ
# Outline: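 Transient transfection of HepG2 with multiple reporter units → chemical dosing, 24 h → total RNA isolation → RT with oligo(dT) → reporter-specific PCR, 6-FAM primer extension, HpaI digest → capillary electrophoresis. Positive direction vs DMSO control.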
# [14] = target: Retinoic acid receptor alpha (Homo sapiens) (UniProt P10276); experiment: ATG_RARa_TRANS: Attagene TRANS-FACTORIAL HepG2 Assay for human Retinoic Acid Receptor alpha (RARa) (AID 2283005; active = hit-call score of the fitted dose curve at least 0.9, where 1 is the maximum)
# Chain of Retinoic acid receptor alpha (Homo sapiens) (P10276 whole entry, looked up, the tested form may be a part): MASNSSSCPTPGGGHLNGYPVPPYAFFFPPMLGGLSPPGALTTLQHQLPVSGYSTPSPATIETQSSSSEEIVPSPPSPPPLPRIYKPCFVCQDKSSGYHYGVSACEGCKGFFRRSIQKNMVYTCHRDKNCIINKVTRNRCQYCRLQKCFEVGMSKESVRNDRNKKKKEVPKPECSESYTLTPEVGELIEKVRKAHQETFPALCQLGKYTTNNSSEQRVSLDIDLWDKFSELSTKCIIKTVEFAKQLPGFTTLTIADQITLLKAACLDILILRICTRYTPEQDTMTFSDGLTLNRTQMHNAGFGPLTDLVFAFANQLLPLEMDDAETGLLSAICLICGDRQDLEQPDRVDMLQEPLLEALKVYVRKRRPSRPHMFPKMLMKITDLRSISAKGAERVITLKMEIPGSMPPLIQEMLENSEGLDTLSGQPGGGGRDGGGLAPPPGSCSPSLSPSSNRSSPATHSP
# Outline: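 HepG2 transiently transfected with multiplex GAL4-UAS reporter units including a human RARa–GAL4 chimera; 24 h compound exposure. Reporter mRNA quantified by RT-PCR, 6-FAM labeling and capillary electrophoresis; gain of signal versus DMSO.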
# [15] = BSK_3C_Proliferation: Cell Proliferation Assessment in the BioMAP Diversity Plus: 3C Assay (AID 2283006); conditions: primary human endothelial cells (HUVEC);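 note: potency may reflect either rise or fall in cell number versus DMSO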
# Outline: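 HUVEC, sub-confluent; 48 h chemical exposure; 10% TCA fix, 0.1% SRB stain, A560 total protein. Gain or loss of signal fitted both directions vs DMSO control.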
# [16] = target: Peroxisome proliferator-activated receptor gamma (Homo sapiens) (UniProt P37231); experiment: ATG_PPARg_TRANS: Attagene TRANS-FACTORIAL HepG2 Assay for human Peroxisome Proliferator-activated Receptor-gamma (PPARg) (AID 2283007; active = hit-call score of the fitted dose curve at least 0.9, where 1 is the maximum)
# Chain of Peroxisome proliferator-activated receptor gamma (Homo sapiens) (P37231 whole entry, looked up): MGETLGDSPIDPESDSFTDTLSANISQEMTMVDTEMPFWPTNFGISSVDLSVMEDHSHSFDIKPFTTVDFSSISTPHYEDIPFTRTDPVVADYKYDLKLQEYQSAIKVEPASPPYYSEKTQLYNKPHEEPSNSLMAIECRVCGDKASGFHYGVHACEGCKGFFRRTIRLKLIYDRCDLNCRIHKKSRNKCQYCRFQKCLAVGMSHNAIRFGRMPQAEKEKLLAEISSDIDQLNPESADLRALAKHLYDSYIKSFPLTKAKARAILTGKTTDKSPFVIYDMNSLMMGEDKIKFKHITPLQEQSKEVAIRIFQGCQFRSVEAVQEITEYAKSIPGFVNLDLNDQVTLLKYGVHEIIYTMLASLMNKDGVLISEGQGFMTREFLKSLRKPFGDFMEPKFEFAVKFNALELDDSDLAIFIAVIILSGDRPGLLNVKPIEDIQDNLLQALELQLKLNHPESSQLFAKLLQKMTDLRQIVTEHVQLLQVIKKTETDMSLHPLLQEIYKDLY
# Outline: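 Twenty-four hours after chemical dosing of transiently transfected HepG2 cells, isolated RNA was converted to cDNA, reporter sequences amplified and 6-FAM-labelled, then HpaI-digested and analysed by capillary electrophoresis. Signal increase against DMSO was fitted.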
# [17] = target: Nuclear receptor subfamily 1 group I member 2 (Homo sapiens) (UniProt O75469); experiment: ATG_PXR_TRANS: Attagene TRANS-FACTORIAL HepG2 Assay for human Pregnane X Receptor (PXR) (AID 2283008; active = hit-call score of the fitted dose curve at least 0.9, where 1 is the maximum)
# Chain of Nuclear receptor subfamily 1 group I member 2 (Homo sapiens) (O75469 whole entry, looked up, the tested form may be a part): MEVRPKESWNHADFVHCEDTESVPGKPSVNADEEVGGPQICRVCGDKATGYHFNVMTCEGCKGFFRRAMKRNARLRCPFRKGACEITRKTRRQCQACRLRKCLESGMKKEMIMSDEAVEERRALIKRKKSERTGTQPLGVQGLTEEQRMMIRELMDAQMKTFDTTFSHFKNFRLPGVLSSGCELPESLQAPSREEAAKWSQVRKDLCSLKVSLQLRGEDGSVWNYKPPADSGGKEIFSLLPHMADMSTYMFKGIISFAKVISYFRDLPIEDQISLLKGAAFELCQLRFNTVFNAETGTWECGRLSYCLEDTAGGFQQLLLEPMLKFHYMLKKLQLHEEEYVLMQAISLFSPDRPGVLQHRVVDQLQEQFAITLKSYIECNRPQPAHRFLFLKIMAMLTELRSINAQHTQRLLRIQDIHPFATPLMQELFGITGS
# Outline: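 Trans-factorial format: exogenous NR-Gal4 fusion activity, not endogenous factor, in transfected human HepG2 liver cells. After 24 h dosing, RNA isolated, reverse-transcribed, amplified and resolved by capillary electrophoresis; induction scored versus DMSO.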
# [18] = target: human Retinoic Acid Receptor gamma (RARg), RARG (gene 5916) (UniProt P13631); experiment: ATG_RARg_TRANS: Attagene TRANS-FACTORIAL HepG2 Assay for human Retinoic Acid Receptor gamma (RARg) (AID 2283009; active = hit-call score of the fitted dose curve at least 0.9, where 1 is the maximum;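 for AC50: AC50 is for reporter induction above DMSO meaning RARg activation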)
# Chain of human Retinoic Acid Receptor gamma (RARg), RARG (gene 5916) (P13631 whole entry, looked up, the tested form may be a part): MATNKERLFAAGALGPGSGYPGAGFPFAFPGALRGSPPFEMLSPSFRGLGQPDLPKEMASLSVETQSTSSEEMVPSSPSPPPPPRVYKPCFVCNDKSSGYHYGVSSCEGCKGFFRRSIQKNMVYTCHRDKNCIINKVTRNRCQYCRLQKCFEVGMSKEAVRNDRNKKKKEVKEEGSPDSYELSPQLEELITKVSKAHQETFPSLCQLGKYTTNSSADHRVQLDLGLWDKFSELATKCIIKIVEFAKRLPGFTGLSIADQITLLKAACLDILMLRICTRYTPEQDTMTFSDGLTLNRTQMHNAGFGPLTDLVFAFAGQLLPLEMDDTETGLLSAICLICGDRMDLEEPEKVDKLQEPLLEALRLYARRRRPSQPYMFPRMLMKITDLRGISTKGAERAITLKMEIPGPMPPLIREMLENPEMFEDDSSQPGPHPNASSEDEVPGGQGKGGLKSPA
# Outline: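 Readout: reporter transcript levels via RT-PCR, 6-FAM primer-extension labelling, HpaI digestion and capillary electrophoresis. Cells: HepG2 carrying transfected RARg-GAL4 chimera plus UAS reporter set. Dosing 24 h; DMSO negative control.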
# [19] = ATG_Oct_MLP_CIS: Attagene CIS-FACTORIAL HepG2 Assay for human Octamer-Binding Transcription Factor (Oct) (AID 2282993); conditions: HepG2 Attagene cis-factorial Oct reporter, mRNA; actives raise or lower the signal
# Outline: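 Using HepG2 cells bearing transfected cis-reporter constructs, mRNA induction was read after 24 h by fluorescent RT-PCR and capillary electrophoresis, with DMSO defining baseline for gain- or loss-of-signal fits.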
# [20] = target: human RAR-related Orphan Receptor beta (RORb), RORB (gene 6096) (UniProt Q92753); experiment: ATG_RORb_TRANS: Attagene TRANS-FACTORIAL HepG2 Assay for human RAR-related Orphan Receptor beta (RORb) (AID 2283010; active = hit-call score of the fitted dose curve at least 0.9, where 1 is the maximum)
# Chain of human RAR-related Orphan Receptor beta (RORb), RORB (gene 6096) (Q92753 whole entry, looked up, the tested form may be a part): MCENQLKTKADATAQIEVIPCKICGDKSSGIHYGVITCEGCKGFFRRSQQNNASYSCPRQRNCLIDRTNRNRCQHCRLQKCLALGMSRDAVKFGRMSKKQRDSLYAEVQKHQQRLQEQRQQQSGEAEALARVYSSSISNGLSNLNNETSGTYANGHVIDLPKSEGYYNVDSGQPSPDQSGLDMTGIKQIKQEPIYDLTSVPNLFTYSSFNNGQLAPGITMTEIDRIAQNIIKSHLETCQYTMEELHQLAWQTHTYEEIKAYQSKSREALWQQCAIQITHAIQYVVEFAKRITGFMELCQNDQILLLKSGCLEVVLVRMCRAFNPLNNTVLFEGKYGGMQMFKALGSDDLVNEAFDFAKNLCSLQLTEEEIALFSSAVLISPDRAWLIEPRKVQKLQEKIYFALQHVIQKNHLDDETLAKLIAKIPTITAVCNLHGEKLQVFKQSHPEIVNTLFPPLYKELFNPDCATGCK
# Outline: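 HepG2, transient MRTU transfection (GAL4-UAS reporters, exogenous NR-Gal4 chimeras); 24 h compound exposure; total RNA → RT-PCR → 6-FAM primer extension → HpaI digest → CE fluorescence. Positive direction vs DMSO baseline.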
compound,measurement,setting,value
CCCCCCCCc1ccc(O)cc1,outcome,[1],inactive
same,outcome,[2],inactive
same,outcome,[3],inactive
same,AC50,[4],11.2 µM (active)
same,outcome,[4],inactive
same,outcome,[5],inactive
same,AC50,[6],32.2 µM (active)
same,AC50,[7],37.2 µM (active)
same,AC50,[8],31.9 µM (active)
same,AC50,[9],33.5 µM (active)
same,AC50,[10],24.8 µM (active)
same,outcome,[10],inactive
same,outcome,[11],inactive
same,AC50,[12],35.6 µM (active)
same,outcome,[13],inactive
same,outcome,[14],inactive
same,AC50,[15],8.43 µM (active)
same,AC50,[16],22 µM (active)
same,AC50,[17],7.55 µM (active)
same,outcome,[17],inactive
same,AC50,[18],33.5 µM (active)
same,outcome,[18],inactive
CCC(=O)c1ccccc1,outcome,[1],inactive
same,outcome,[2],inactive
same,outcome,[3],inactive
same,outcome,[4],inactive
same,outcome,[19],inactive
same,outcome,[5],inactive
same,outcome,[10],inactive
same,outcome,[11],inactive
same,outcome,[16],inactive
same,outcome,[20],inactive
CCSC(C)CC1CC(=O)C(C(CC)=NOC/C=C/Cl)=C(O)C1 (stereo not drawn),outcome,[1],inactive
same,outcome,[2],inactive
same,outcome,[3],inactive
same,outcome,[4],inactive
same,outcome,[19],inactive
same,outcome,[5],inactive
same,outcome,[6],inactive
same,outcome,[8],inactive
same,outcome,[9],inactive
same,outcome,[12],inactive
same,outcome,[14],inactive
same,AC50,[16],35.3 µM (active)
same,AC50,[17],7.44 µM (active)
same,outcome,[18],inactive
Nc1ccc(Cl)cc1C(=O)c1ccccc1,outcome,[1],inactive
same,outcome,[2],inactive
same,outcome,[3],inactive
same,outcome,[4],inactive
same,outcome,[19],inactive
same,outcome,[5],inactive
same,outcome,[10],inactive
same,outcome,[11],inactive
same,AC50,[16],25.8 µM (active)
same,AC50,[17],10.5 µM (active)
O=C(O)C(F)(F)C(F)(F)C(F)(F)C(F)(F)C(F)(F)C(F)(F)C(F)(F)C(F)(F)C(F)(F)C(F)(F)F,AC50,[1],157 µM (active)
same,outcome,[1],inactive
same,outcome,[2],inactive
same,AC50,[3],95.5 µM (active)
same,outcome,[3],inactive
same,AC50,[4],7.52 µM (active)
same,outcome,[4],inactive
same,AC50,[6],33 µM (active) and 5.02 µM (active)
same,outcome,[6],inactive
same,AC50,[8],36.9 µM (active)
same,outcome,[8],inactive
same,AC50,[9],33.4 µM (active)
same,outcome,[9],inactive
same,outcome,[10],inactive
same,AC50,[12],29.8 µM (active)
same,outcome,[12],inactive
same,outcome,[14],inactive
same,AC50,[15],33 µM (active) and 5.16 µM (active) and 5.38 µM (active)
same,AC50,[16],25.5 µM (active) and 13.3 µM (active)
same,outcome,[17],inactive
same,outcome,[18],inactive
same,outcome,[20],inactive
CCOP(=S)(OCC)SCCS(=O)(=O)CC,outcome,[1],inactive
same,outcome,[2],inactive
same,outcome,[3],inactive
same,AC50,[4],19 µM (active)
same,outcome,[19],inactive
same,outcome,[5],inactive
same,outcome,[6],inactive
same,outcome,[7],inactive
same,outcome,[8],inactive
same,outcome,[9],inactive
same,outcome,[12],inactive
same,outcome,[16],inactive
same,AC50,[17],7.88 µM (active)
c1cc[c]([Hg][c]2ccccc2)cc1,AC50,[1],20.6 µM (active)
same,outcome,[2],inactive
same,outcome,[3],inactive
same,outcome,[4],inactive
same,AC50,[19],19 µM (active)
same,outcome,[5],inactive
same,outcome,[10],inactive
same,outcome,[11],inactive
same,AC50,[16],25.2 µM (active)
same,outcome,[17],inactive
same,outcome,[20],inactive
Oc1ccc(-c2ccccc2)cc1,outcome,[1],inactive
same,AC50,[2],176 µM (active)
same,outcome,[3],inactive
same,AC50,[4],100 µM (active)
same,AC50,[19],73.8 µM (active)
same,AC50,[5],27.9 µM (active)
same,AC50,[6],20 µM (active)
same,outcome,[8],inactive
same,outcome,[9],inactive
same,outcome,[10],inactive
same,outcome,[11],inactive
same,outcome,[12],inactive
same,outcome,[16],inactive
same,outcome,[17],inactive
same,outcome,[18],inactive
